According to PubChem BioAssay AID1851 (National Center for Advancing Translational Sciences (NCATS), 2009):
Several values for one entry are separate records, joined by “and”; a condition that tells them apart may be missing. Equal values may be shown once. About 4,000 (25%) of roughly 16,000 compounds were called active. Not shown: some 26% with an inconclusive outcome. These entries were drawn from the full list. Values without a mark were called inactive. The call rests on the fitted dose curve; in most records, active means well fitted curve in the direction sought with a large enough effect; inconclusive means small, poorly fitted or top-dose-only effect, or effect the other way; inactive means no such curve, though single readings can be large or run the other way.

biological target: Cytochrome P450 2C9 (Homo sapiens) (UniProt P11712); experiment: Cytochrome panel assay with activity outcomes; conditions: recombinant CYP, pro-luciferin dealkylation, luminescence, p450-cyp2c9; series mostly up to 57.1 µM
On the % scale 0 is the no-effect control and ±100 the full control effect.

Sequence of Cytochrome P450 2C9 (Homo sapiens) (P11712 whole entry, looked up): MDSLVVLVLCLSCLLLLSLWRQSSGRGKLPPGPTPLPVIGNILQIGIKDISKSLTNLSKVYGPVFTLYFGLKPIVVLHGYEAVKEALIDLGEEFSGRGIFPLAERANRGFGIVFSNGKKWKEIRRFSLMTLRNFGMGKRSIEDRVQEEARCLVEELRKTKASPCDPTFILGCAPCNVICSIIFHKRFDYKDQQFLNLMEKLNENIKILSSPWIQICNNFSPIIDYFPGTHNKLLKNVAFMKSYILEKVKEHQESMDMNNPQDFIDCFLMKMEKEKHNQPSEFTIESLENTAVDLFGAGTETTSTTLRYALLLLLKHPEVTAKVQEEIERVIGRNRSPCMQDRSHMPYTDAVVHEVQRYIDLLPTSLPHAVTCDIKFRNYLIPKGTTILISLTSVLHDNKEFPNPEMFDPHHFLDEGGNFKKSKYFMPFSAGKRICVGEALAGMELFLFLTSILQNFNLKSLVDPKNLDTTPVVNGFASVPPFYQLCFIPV

Compound	AC50	activity, negative = inhibition
Cn1c(CC(=O)Nc2ccc(Cl)c(Cl)c2)nnc1SCC(=O)N1CCN(c2ccccc2)CC1	5.62 µM (active)	
CNC(C)c1cc(OC)ccc1OC (centres undefined)	inactive	
N#CCCn1c(=O)c(CCc2ccccc2)nc2cnc(Nc3ccccc3)nc21	inactive	
COC(=O)C1(C)C=C2C(=C(c3ccccc3)C(=O)C2C)CN1 (centres undefined)	10 µM (active)	
Cc1ccc(-[n+]2cc(=O)o[nH]2)cc1		2.87% [at 11.4 µM]
CCCc1nnc(SCC(=O)N2CCCC(C)C2)n1CC1CCCO1 (centres undefined)	inactive	
C[C@@H](C(=O)Nc1ccc2ccccc2c1)[C@@H]1C[C@@]1(C)[C@@H](NS(=O)(=O)c1ccc(-c2ccccc2)cc1)c1ccccc1	inactive	
O=C(O)c1cc(-c2ccc3cc4c(cc3c2)OCO4)nc2ccccc12		-17.1% [at 11.4 µM]
CCOC(=O)Nc1ccc2c(c1)N(C(=O)CCN1CCN(C)CC1)c1ccccc1S2	inactive	
CCOC(=O)c1[nH]c(C(=O)O)c(CCN(CC)CC)c1C	inactive	
CCCCc1nc(SCC(=O)Nc2ncccn2)n[nH]1	inactive	
COc1ccc(C2Nc3ccccc3C(=O)N2Cc2ccco2)cc1COc1ccc([N+](=O)[O-])cc1 (centres undefined)	0.178 µM (active)	
COc1ccc(Oc2nc(C)cc(C)c2S(=O)(=O)c2ccc(C)cc2)cc1	14.1 µM (active)	
C[C@H](N[C@@H](C)COc1ccccc1)[C@H](O)c1ccc(O)cc1		-13.1% [at 25.6 µM]
COC(=O)c1c(C)oc2ccc(N(C(=O)c3ccncc3)S(=O)(=O)c3ccccc3)cc12	2.51 µM (active)	
Cc1cnc(CNc2nc(-c3ccccc3C)nc3ccccc23)cn1		18.8% [at 2.29 µM]
COc1ccccc1CNc1ncnc2ccc(-c3ccoc3)cc12		-19.5% [at 2.29 µM]
CCOc1cc(NC(=O)c2ccccc2[N+](=O)[O-])c(OCC)cc1NC(=O)CC(C)C	inactive	
C/C(Cn1nc([N+](=O)[O-])cc1C)=N\NC(=O)c1ccc(O)cc1O	inactive	
Cc1nc(-c2cccnc2)sc1C(N)=O	inactive	
CN(C)c1nc(NCc2ccccc2)nc(N/N=C/c2ccc(Cl)cc2Cl)n1	inactive	
CC(C)CNC(=O)c1ccc(COc2ccc(Cl)cc2Cl)o1	3.55 µM (active)	
C[C@@H](C(=O)Nc1ccc2ccccc2c1)[C@H]1C[C@]1(C)[C@H](NP(=O)(c1ccccc1)c1ccccc1)c1ccccc1	3.16 µM (active)	

Compound	AC50	activity, negative = inhibition
Nc1ccccc1CCCC(=O)O		1.29% [at 11.4 µM]
Cc1nc(C(=O)Nc2ccc(Cl)cc2Cl)nn1-c1cc(OC(C)C)c(Cl)cc1Cl	2.51 µM (active)	
Cc1cc(OC(=O)c2ccccc2Cl)cc(=O)n1C	10 µM (active)	
CN1CCN(c2ncc3nc(-c4ccccc4)c(=O)n(Cc4cccs4)c3n2)CC1	inactive	
COc1ccc(CNc2nc3ccccc3n2Cc2ccccc2)cc1OC	8.91 µM (active)	
CC12CC[C@@H]3c4ccc(OP(=O)(O)O)cc4CCC3C1CCC2=O (some centres undefined)		15.4% [at 11.4 µM]
O=C(CSCc1ccccc1)Nc1cccc(C(=O)Nc2ccccc2C(=O)O)c1	0.447 µM (active)	
O=C(O)CCCSc1nc2ccccc2s1		-7.61% [at 11.4 µM]
CCOc1nc(NC(C)C)nc(NC(C)C)n1	inactive	
N#Cc1cc(-c2ccccc2)cnc1Sc1ccc(Cl)cc1	3.55 µM (active)	
CC(C)(C)c1c2c(c(C(C)(C)C)c3c1OCN(Cc1ccccc1)C3)OCN(Cc1ccccc1)C2		-7.82% [at 11.4 µM]
CC1=NS(=O)(=O)c2cc(Cl)ccc2N1	inactive	
CCN1C(=O)C(CC(=O)Nc2ccc(Br)cc2)N(CCCc2ccccc2)C1=S (centres undefined)	0.708 µM (active)	
Cc1cc2cc3c(C)cc(=O)oc3c(C)c2o1		-0.447% [at 25.6 µM]
CCOc1cc(/C=C2/C(=N)N3C=CSC3=NC2=O)ccc1OCCCOc1ccccc1C	0.631 µM (active)	
NCCNCC1CCNCC1		9.94% [at 11.4 µM]
CC1=NNC(=O)C1CCC(=O)N/N=C\c1ccccc1[N+](=O)[O-] (centres undefined)	inactive	
COc1ccc(-c2ccc3c(n2)CCCN3C[C@H](O)CN2CCCc3nc(C)c(C)cc32)cc1	3.98 µM (active)	
Cc1ccc2c(c1)N(CCC(=O)NCc1cccnc1)C(=O)CO2	14.1 µM (active)	
CCn1cc(C(=O)O)c(=O)c2cc3c(cc21)OCO3		24.1% [at 25.6 µM]
Cc1nc2ccccn2c1C(=O)CSc1ccccc1Cl	11.2 µM (active)	
CC1(C)CC(O)CC(C)(C)N1CC(O)COCCOc1ccc(Br)cc1 (centres undefined)	inactive	
CC(NC(=O)CCSc1nc(-c2ccc3c(c2)OCO3)cc(C(F)(F)F)n1)c1ccccc1 (centres undefined)	2 µM (active)	

Compound	AC50	activity, negative = inhibition
CCN(c1ccccc1)S(=O)(=O)c1ccc(NC(=S)NC(=O)c2cccs2)cc1	1 µM (active)	
Cc1c(C(=O)N/N=C/c2ccccc2)sc(=S)n1C	inactive	
CCCn1c(-c2cccs2)nc2nc3ccccc3nc21	10 µM (active)	
CC(N)=O	inactive	
Cc1ccc(NC(=O)c2c(C(F)(F)F)nn(C)c2SCc2cccc(C(F)(F)F)c2)cc1C	0.891 µM (active)	
Cc1cc2c(cc1C)NC(c1nc3ccccc3[nH]1)C1=C(CC(C)(C)CC1=O)N2 (centres undefined)	inactive	
c1ccc(CNc2ncncc2-c2cccnc2)cc1		-3.05% [at 2.29 µM]
CCC1(c2ccccc2)C(=O)NCNC1=O	inactive	
CCCC/C=C/C(NC(=O)c1cccs1)c1ccccc1 (centres undefined)	0.316 µM (active)	
CCOc1ccc(C2=Nn3c(nnc3-c3ccco3)SC2)cc1	2.24 µM (active)	
O=C(NCc1ccccc1Cl)c1cnccn1	inactive	
O=C(O)[C@@H](O)[C@@H](O)[C@@H](O[C@H]1O[C@@H](CO)[C@@H](O)[C@@H](O)[C@@H]1O)[C@@H](O)CO	inactive	
O=c1c2ccccc2nnn1CSc1ccc2c(c1)OCCO2	7.94 µM (active)	
COc1cccc(C(=O)n2c(SC)nc3cc4c(cc32)OCCO4)c1	20 µM (active)	
COc1cccc(/C=N/NC(=O)c2c(-c3ccccc3)noc2C)c1	3.55 µM (active)	
Cc1cc(C)nc(Nc2n[nH]c(-c3cccc4ccccc34)n2)n1	inactive	
Cc1[nH]c2ccccc2c1CCNC(=O)c1ccc2c(c1[N+](=O)[O-])C(=O)c1ccccc1C2=O	inactive	
COc1cc(/C=C\c2ccc(OC)cc2OC)cc(OC)c1	inactive	
CCN(CCCc1ccccc1)CCCc1ccccc1		-2.03% [at 25.6 µM]
Cc1ccc(C)c(C(=N)c2ccccc2Cc2ccccc2)c1		-26.1% [at 11.4 µM]
COc1ccc(C(=O)N2CCC3(CCCN(Cc4ccccc4)C3)CC2)cc1	inactive	
COCCNc1nc(-c2ccc(C(=O)N(C)C)cc2)nc2ccccc12		-2.68% [at 2.29 µM]
O=c1n(-c2ccccc2)c(=O)n2n1CC[C@H]1/C(=N\OC[C@@H](O)COCc3ccco3)[C@H]3O[C@@H]3[C@@H](O)[C@@H]12		19.1% [at 11.4 µM] and 17% [at 11.4 µM]

Compound	AC50	activity, negative = inhibition
COCCn1c(=O)c(-c2cc(F)cc(F)c2)nc2cnc(N3CCNCC3)nc21	1.26 µM (active)	
COCCN1C(=O)C(=O)/C(=C(/O)c2cccc(OC)c2)C1c1ccco1 (centres undefined)	inactive	
FC(F)(F)c1ccccc1-c1nccc(NCc2cccs2)n1		-24.4% [at 2.29 µM]
O=C(O)C[C@H](Cc1ccccc1Cl)C(=O)O		2.18% [at 11.4 µM]
Cc1ccc2c(CC(=O)OCc3cc(=O)n4c(n3)sc3ccccc34)coc2c1	7.94 µM (active)	
Nc1ncnc2c1ncn2[C@H]1O[C@@H](C(=O)O)[C@@H](O)[C@H]1O		20% [at 11.4 µM]
O=c1c(-c2cc(F)cc(F)c2)nc2cnc(N3CCOCC3)nc2n1C1CC1	inactive	
C=CCn1c(=O)c2c(nc(-c3ccc(S(=O)(=O)O)cc3)n2C)n(C)c1=O	inactive	
O=C(N/N=C/c1cccc([N+](=O)[O-])c1)c1cc2c(ccc3ccccc32)o1	inactive	
CCC(=O)OCC(=O)[C@@]1(OC(=O)CC)[C@H](C)C[C@@H]2[C@H]3CCC4=CC(=O)C=C[C@]4(C)[C@]3(Cl)[C@@H](O)C[C@@]21C	inactive	
COc1c2c(nc3ccccc13)O[C@H]([C@@](C)(O)CO)C2		6.33% [at 25.6 µM]
CC1(C)SC(=S)N(Cc2ccc3c(c2)OCO3)C1N(O)C(=O)NC1CCCCC1 (centres undefined)	3.55 µM (active)	
COCCn1c(=O)c(-c2ccc(OC)cc2)nc2cnc(Nc3cccc(OC)c3)nc21	inactive	
CCOC(=O)c1c(C)[nH]c(C)c1C(=O)COC(=O)c1ccc(S(=O)(=O)N(CC)CC)cc1	0.355 µM (active)	
O=C(Nc1ccccc1N1CCOCC1)c1cnccn1	2 µM (active)	
c1nc(NCCN2CCOCC2)c2cc(-c3ccc4c(c3)OCO4)ccc2n1		6.81% [at 2.29 µM]
CC(c1ccc(Cl)cc1)n1c(-c2ccc3ccccc3n2)n[nH]c1=S (centres undefined)	2.51 µM (active)	
Cc1ccc(C)c(-c2cc(C(=O)Nc3nccs3)c3ccccc3n2)c1	2.82 µM (active)	
Clc1cccc(N/N=C/c2ccc(N3CCOCC3)cc2)c1	inactive	
O[C@@H]1[C@@H](OCc2ccccc2)OC[C@H](O)[C@@H]1O		0.912% [at 11.4 µM]
